A number with no mark means an inactive call. Records with an inconclusive call do not appear. Entries that show only a call come without a potency. Calls of active or inactive are those of the source. Unless noted, the call rests on the fitted dose curve; in most records, active means well fitted curve in the direction sought with a large enough effect in the repeat runs; inconclusive means weak or mixed curves; inactive means no such curve, though single readings can be large; an effect the other way counts as inactive or inconclusive.
Assays:
[1] = A CellTox Green Cytotoxicity Assay to monitor cytotoxicity in HEK293 cells - 32 hour (AID 1224881); further: nearly all actives have a fitted effect of over 40% in size
In short: (§1)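 HEK293 cells premixed with CellTox Green dye were seeded at 600 cells/well and left 5 h at 37 C/5% CO2 before pin transfer of 23 nL compound in DMSO. Fluorescence from dye bound to dead-cell DNA was read during 40 h treatment.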

[2] = A CellTox Green Cytotoxicity Assay to monitor cytotoxicity in HepG2 cells - 0 hour (AID 1224882); further: nearly all actives have a fitted effect of over 35% in size
In short: (§2)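 HepG2 cells were seeded together with the CellTox Green dye at 600 cells/well, left 5 h at 37 C/5% CO2, then given compounds in DMSO. Fluorescence from dye bound to dead-cell DNA was read repeatedly over 40 h of treatment at 37 C.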

[3] = A CellTox Green Cytotoxicity Assay to monitor cytotoxicity in HEK293 cells - 8 hour (AID 1224884); further: nearly all actives have a fitted effect of over 35% in size
In short: as §1

[4] = qHTS RealTime-Glo MT Cell Viability Assay in HepG2 cells - 16 hour (AID 1224885); further: nearly all actives have a fitted effect of over 50% in size
In short: (§3)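 Tox21 10K library screened in qHTS format on HepG2 cells carrying RealTime-Glo reagents. Compounds were added after a 5 h preincubation, and the luminescent signal from continuous culture was measured repeatedly during 40 h treatment.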

[5] = qHTS RealTime-Glo MT Cell Viability Assay in HEK293 cells - 24 hour (AID 1224886); further: top concentration of the series differs between compounds; nearly all actives have a fitted effect of over 50% in size
In short: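 Luminescence generated by NanoLuc from substrate produced by living HEK293 cells served as the viability signal. Each value reflects the reading at its stated time point during continuous 40 h compound exposure at 37 C.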

[6] = qHTS RealTime-Glo MT Cell Viability Assay in HEK293 cells - 8 hour (AID 1224887); further: top concentration of the series differs between compounds; nearly all actives have a fitted effect of over 50% in size
In short: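 HEK293 cells mixed with RealTime-Glo reagents (NanoLuc plus cell-permeant prosubstrate) at 600 cells/well, preincubated 5 h at 37 C/5% CO2, then given 23 nL compound in DMSO. Nonlytic luminescence from viable cells was read at 0, 8, 16, 24, 32 and 40 h.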

[7] = qHTS RealTime-Glo MT Cell Viability Assay in HepG2 cells - 0 hour (AID 1224889); further: nearly all actives have a fitted effect of over 50% in size; further: potency means the concentration at half of the fitted maximal effect
In short: as §3

[8] = A CellTox Green Cytotoxicity Assay to monitor cytotoxicity in HepG2 cells - 8 hour (AID 1224890); further: nearly all actives have a fitted effect of over 45% in size
In short: as §2

[9] = qHTS assay to identify small molecule antagonists of the estrogen receptor alpha (ER-alpha) signaling pathway using the BG1 cell line in the presence of 0.1 nM 17-beta-estradiol - cell viability counter screen (AID 1259241); further: nearly all actives have a fitted effect of over 40% in size
In short: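 VM7Luc4E2 cells (endogenous full-length ER-alpha, 4xERE-luciferase), cultured 5 days in charcoal-stripped serum, exposed to compounds with 0.1 nM 17beta-estradiol (final) for 22 hr at 37C. Viability read in same wells as live-cell protease fluorescence after 30 min.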

[10] = qHTS assay to identify small molecule antagonists of the androgen receptor (AR) signaling pathway using the MDA cell line in the presence of 0.5 nM R1881 - cell viability counter screen (AID 1259242); further: nearly all actives have a fitted effect of over 45% in size
In short: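 MDA-kb2 cells (human breast carcinoma, stably carrying MMTV-luciferase reporter) were exposed to compounds with 0.5 nM R1881 (final) for 16 hr at 37C, 0% CO2; viability then read as live-cell protease fluorescence (CellTiter-Fluor, 30 min) in the same wells.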

[11] = biological target: Androgen receptor (Homo sapiens) (UniProt P10275); assay: qHTS assay to identify small molecule antagonists of the androgen receptor (AR) signaling pathway using the MDA cell line in the presence of 0.5 nM R1881 (AID 1259243); further: nearly all actives have a fitted effect of over 50% in size
In short: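 MDA-kb2 human breast carcinoma cells carrying an MMTV-luciferase reporter (AR- and GR-responsive) were plated, rested 5 hr at 37C, dosed with compounds, then stimulated with 0.5 nM R1881 (final) for 16 hr; luminescence was read after ONE-Glo.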

[12] = biological target: Estrogen receptor (Homo sapiens) (UniProt P03372); assay: qHTS assay to identify small molecule antagonists of the estrogen receptor alpha (ER-alpha) signaling pathway using the BG1 cell line in the presence of 0.1 nM 17-beta-estradiol (AID 1259244); further: nearly all actives have a fitted effect of over 50% in size
In short: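 VM7Luc4E2 cells (endogenous full-length ER-alpha, stable 4xERE-luciferase) were grown 5 days in phenol red-free medium with charcoal-stripped FBS, then exposed 22 h at 37C to compounds plus 0.1 nM (final) 17beta-estradiol; ONE-Glo luminescence read-out.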

[13] = qHTS assay to identify small molecule HDAC inhibitors (AID 1259364); further: top concentration of the series differs between compounds; nearly all actives have a fitted effect of over 45% in size
In short: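 Wild-type HCT-116 cells were plated overnight, exposed to compounds for 2 h at 37 °C, then given HDAC-Glo class I/II luminogenic reagent for 30 min at room temperature before luminescence was read.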

[14] = qHTS assay to identify small molecule HDAC inhibitors - cell viability counter screen (AID 1259365)
In short: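 Wild-type HCT-116 cells, 1,500/well, cultured overnight, then compound-treated 2 h at 37 C. Viability measured as ATP luminescence with CellTiter-Glo after 30 min at room temperature.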

[15] = qHTS assay to identify small molecule agonists of the sonic hedgehog signaling (Shh) pathway - cell viability counter screen (AID 1259366); further: nearly all actives have a fitted effect of over 50% in size
In short: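 NIH/3T3-derived Gli1-Luc reporter cells, 2,000 per well, received compound after 4 h and were treated about 23 h at 37C. Viability measured in the same wells by CellTiter-Fluor fluorescence after 1 h.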

[16] = qHTS assay to identify small molecule agonists of the sonic hedgehog signaling (Shh) pathway (AID 1259368; calls by dose curve; further: series mostly up to about 92 µM; nearly all actives have a fitted effect of over 15% in size)
In short: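 NIH/3T3-derived 3T3Gli1-Luc cells carrying a stably integrated Gli1 response element–firefly luciferase reporter were plated, left 4 hr at 37 C, then given compounds in DMSO for 24 hr. Luminescence was read 30 min after adding luciferase reagent.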

[17] = A CellTox Green Cytotoxicity Assay to monitor cytotoxicity in HepG2 cells - 32 hour (AID 1224883); further: nearly all actives have a fitted effect of over 50% in size
In short: as §2

[18] = A CellTox Green Cytotoxicity Assay to monitor cytotoxicity in HEK293 cells - 16 hour (AID 1224888); further: nearly all actives have a fitted effect of over 35% in size
In short: as §1

[19] = qHTS assay to identify small molecule phospholipidosis (PLD) inducers (AID 1259344; active means well fitted curve in the direction sought with a large enough effect; an effect the other way counts as inactive or inconclusive)
In short: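 Fluorescent phospholipid staining (LipidTOX Red) measured by automated microscopy in fixed HepG2 cells after 24 h treatment; nuclei counterstained with Hoechst 33342; amiodarone as reference inducer.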

[20] = qHTS assay to identify small molecule antagonists of the sonic hedgehog signaling (Shh) pathway - cell viability counter screen (AID 1259367); further: nearly all actives have a fitted effect of over 55% in size
In short: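 Using CellTiter-Fluor, viability of Gli1-Luc reporter 3T3 cells is read by fluorescence in the wells used for the Shh luciferase assay. Treatment lasts 23 hr with conditioned medium, then reagent 1 hr at 37C.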

Chain of Estrogen receptor (Homo sapiens) (P03372 whole entry, looked up): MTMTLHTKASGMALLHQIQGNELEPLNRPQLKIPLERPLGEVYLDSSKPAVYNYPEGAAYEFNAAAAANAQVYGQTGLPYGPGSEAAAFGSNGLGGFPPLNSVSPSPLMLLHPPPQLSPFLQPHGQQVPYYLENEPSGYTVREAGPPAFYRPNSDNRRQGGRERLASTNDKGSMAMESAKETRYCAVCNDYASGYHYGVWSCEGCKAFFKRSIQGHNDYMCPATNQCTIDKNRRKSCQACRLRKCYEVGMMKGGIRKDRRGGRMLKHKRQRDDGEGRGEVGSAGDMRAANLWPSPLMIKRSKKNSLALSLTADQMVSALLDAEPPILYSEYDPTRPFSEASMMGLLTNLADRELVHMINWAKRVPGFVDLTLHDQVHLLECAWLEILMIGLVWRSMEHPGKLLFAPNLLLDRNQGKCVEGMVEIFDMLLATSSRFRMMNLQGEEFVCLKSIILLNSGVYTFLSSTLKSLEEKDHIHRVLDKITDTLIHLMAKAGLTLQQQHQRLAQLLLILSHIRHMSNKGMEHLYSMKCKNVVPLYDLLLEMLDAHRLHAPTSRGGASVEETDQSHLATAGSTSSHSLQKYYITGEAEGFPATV
Chain of Androgen receptor (Homo sapiens) (P10275 whole entry, looked up): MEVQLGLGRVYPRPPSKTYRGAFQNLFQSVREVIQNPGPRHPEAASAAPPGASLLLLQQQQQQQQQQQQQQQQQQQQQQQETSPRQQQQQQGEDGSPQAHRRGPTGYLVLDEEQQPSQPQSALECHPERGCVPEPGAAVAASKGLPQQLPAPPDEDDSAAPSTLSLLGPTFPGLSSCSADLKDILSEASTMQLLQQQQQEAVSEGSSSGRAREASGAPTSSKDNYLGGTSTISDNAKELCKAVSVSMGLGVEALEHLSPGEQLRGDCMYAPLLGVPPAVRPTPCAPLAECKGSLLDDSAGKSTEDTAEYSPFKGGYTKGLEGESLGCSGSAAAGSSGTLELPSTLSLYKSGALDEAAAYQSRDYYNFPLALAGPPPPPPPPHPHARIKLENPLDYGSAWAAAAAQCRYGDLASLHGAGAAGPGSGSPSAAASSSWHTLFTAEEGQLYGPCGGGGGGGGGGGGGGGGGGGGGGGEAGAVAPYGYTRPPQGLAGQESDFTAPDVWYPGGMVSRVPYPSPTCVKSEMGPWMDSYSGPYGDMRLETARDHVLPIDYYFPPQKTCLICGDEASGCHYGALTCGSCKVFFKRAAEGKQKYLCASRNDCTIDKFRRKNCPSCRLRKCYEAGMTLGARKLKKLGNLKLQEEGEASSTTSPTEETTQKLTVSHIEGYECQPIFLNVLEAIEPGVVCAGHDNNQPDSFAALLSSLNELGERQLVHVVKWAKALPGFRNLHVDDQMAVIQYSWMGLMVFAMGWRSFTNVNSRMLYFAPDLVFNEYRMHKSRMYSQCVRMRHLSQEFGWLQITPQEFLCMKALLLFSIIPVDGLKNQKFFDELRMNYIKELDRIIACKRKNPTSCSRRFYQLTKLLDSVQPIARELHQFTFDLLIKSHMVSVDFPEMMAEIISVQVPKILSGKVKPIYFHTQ

SMILES	outcome [1]	Potency [2]	outcome [3]	outcome [4]	Potency [5]	Potency [6]	Potency [7]	outcome [8]	outcome [9]	outcome [10]	Potency [11]	outcome [12]	Potency [13]	outcome [14]	Potency [15]	outcome [16]	Potency [17]	outcome [18]	outcome [19]	Potency [20]
CCCCCCCCCC[N+](C)(C)[O-]	inactive	inactive	inactive	inactive	inactive	inactive	inactive	inactive	inactive	inactive	inactive	inactive	inactive	inactive	inactive	inactive	–	–	–	–
[O-][n+]1cccc(CO)c1	–	inactive	inactive	inactive	inactive	inactive	inactive	inactive	inactive	inactive	–	inactive	inactive	inactive	inactive	inactive	inactive	inactive	inactive	inactive
CN1CCC(=C2c3ccccc3CCc3cccnc32)CC1	inactive	inactive	inactive	inactive	–	inactive	inactive	inactive	inactive	inactive	–	inactive	inactive	inactive	–	inactive	–	inactive	–	–
C=CCCCCCCCCC(=O)OCC	inactive	inactive	–	inactive	–	inactive	inactive	inactive	inactive	inactive	–	inactive	inactive	inactive	inactive	inactive	–	inactive	–	inactive
CC(=O)OCC(=O)[C@@]1(O)[C@H](C)C[C@H]2[C@@H]3CCC4=CC(=O)C=C[C@]4(C)[C@@]3(F)[C@@H](O)C[C@@]21C	inactive	inactive	inactive	inactive	inactive	inactive	9.52 µM (active)	inactive	inactive	inactive	–	–	inactive	inactive	–	inactive	–	inactive	–	inactive
CC(C#N)(CCC(=O)O)N=NC(C)(C#N)CCC(=O)O (configuration not stated)	inactive	inactive	inactive	inactive	–	inactive	inactive	inactive	inactive	inactive	–	–	inactive	inactive	inactive	inactive	–	inactive	–	inactive
O=S(=O)(O)c1cc(O)c(O)c(S(=O)(=O)O)c1	–	inactive	inactive	inactive	inactive	inactive	inactive	inactive	inactive	inactive	inactive	inactive	inactive	inactive	inactive	inactive	inactive	inactive	–	inactive
Clc1cc(Cl)c(Cl)nc1Cl	inactive	inactive	inactive	inactive	inactive	inactive	inactive	inactive	inactive	inactive	–	–	inactive	inactive	inactive	inactive	–	inactive	–	inactive
